{"source": "paper PMC5540273", "about": "(PLoS ONE, 2017);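 note: KINOMEscan kinase panel screen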", "data": [{"tested_on": "TSSK1B", "conditions": "concentration: 1 μM, replicates: in singlicate; n = 1", "units": {"%Inh": "%"}, "values": [{"smiles": "CS(=O)(=O)c1ccc(-c2c(-c3ncn[nH]3)sc(N3CCOCC3)c2C#N)cc1", "%Inh": 29}, {"smiles": "CCn1c(-c2cccnc2O)nc2cnccc21", "note": "[SB-736715]", "%Inh": 0}, {"smiles": "Cc1cc(-c2ccc3c(c2)CC[C@@H](N[C@@H](C)c2ccccc2)C3)cnc1N.Cl", "note": "[GW412617]", "%Inh": 37}, {"smiles": "COc1ccccc1CNC(=O)c1cc(C(=O)c2ccccc2C)c[nH]1", "note": "[GSK364507]", "%Inh": 16}, {"smiles": "Cc1cccc(-c2nc(-c3ccc(S(C)(=O)=O)cc3)sc2-c2ccnc(NCCc3ccccc3)c2)c1", "%Inh": 0}, {"smiles": "CC(=O)Nc1nc2cnc(Nc3cc(NC(=O)c4cccc(CCC#N)c4)ccc3C)nc2s1", "%Inh": 2}, {"smiles": "Cc1cccc(-c2nc(C)cc(Nc3ccncc3)n2)n1", "note": "[GSK257997]", "%Inh": 3}, {"smiles": "CS(=O)(=O)c1ccc(-c2nc3n(c2-c2ccncc2)CCC3)cc1", "note": "[SKF-105942]", "%Inh": 100}, {"smiles": "Cl.c1ccc(-c2n[nH]cc2-c2ccnc(-c3ccc(CN4CCOCC4)cc3)c2)nc1", "note": "[GW776245]", "%Inh": 0}, {"smiles": "Nc1ncnc2[nH]c(-c3ccccc3)nc12", "note": "[AH5015]", "%Inh": 9}, {"smiles": "O=C(O)COc1ncnc2cc(-c3ccc4[nH]ncc4c3)sc12", "%Inh": 0}, {"smiles": "COc1cc2ncn(-c3cc(OCC4CCCO4)c(C(N)=O)s3)c2cc1OC", "note": "(centres unmarked) [GSK204607]", "%Inh": 0}, {"smiles": "Cc1ccc(NC(=O)Nc2cc(C(C)(C)C)nn2-c2ccccc2)cc1", "note": "[GSK1014915]", "%Inh": 2}, {"smiles": "Cc1cccc(-c2nc(Nc3ccc4[nH]ncc4c3)c3ccccc3n2)n1", "note": "[GW857175]", "%Inh": 72}, {"smiles": "CC(C)(C)c1ccc(C(=O)Nc2cn3cc(Cl)ccc3n2)cc1", "%Inh": 0}, {"smiles": "Cn1cncc1-c1ccc2ncnc(Nc3ccc(OCc4ccccc4)cc3)c2c1", "note": "[GW320571]", "%Inh": 29}, {"smiles": "O=C(Nc1n[nH]c2nc(-c3nccs3)c(Br)cc12)C1CC1", "note": "[SB-742251]", "%Inh": 0}, {"smiles": "CN1C(=O)C(Nc2ccc(Cl)c(C(=O)O)c2)=C(c2ccc(Cl)cc2)C1=O", "note": "[SB-404290]", "%Inh": 0}, {"smiles": "Cc1cc(N2Cc3ccccc3C2)nc(Nc2ccc(S(=O)(=O)N3CCOCC3)cc2)n1.Cl", "note": "[GSK1669917]", "%Inh": 0}, {"smiles": "CN(C)CCN(C)C(=O)c1cc(-c2ccncc2)c(-c2ccc(Cl)c(O)c2)o1.Cl.Cl", "note": "[SB-710397]", "%Inh": 24}, {"smiles": "Cc1csc(-c2nc(Nc3ccncc3)c3ccccc3n2)n1", "note": "[GW869640]", "%Inh": 0}, {"smiles": "Cc1ccc(NC(=O)Nc2cccc(Cl)c2)cc1-c1ccc(C(=O)Nc2ccncc2)cc1", "note": "[GSK1398468]", "%Inh": 0}, {"smiles": "O=C(Nc1n[nH]c2cc(-c3cccc(F)c3F)ccc12)C1CC1", "note": "[SB-733894]", "%Inh": 0}, {"smiles": "O=C(Nc1ccccc1)Nc1cccc(Oc2ccc3nccn3n2)c1", "%Inh": 0}, {"smiles": "Cl.O=C(Nc1cccc(-c2nn3ncccc3c2-c2ccnc(Nc3cccnc3)n2)c1)c1c(F)cccc1F", "note": "[GSK312879]", "%Inh": 27}, {"smiles": "O=C(Nc1n[nH]c2nc(-c3nccs3)c(Br)cc12)C1CCCC1", "note": "[SB-742609]", "%Inh": 8}, {"smiles": "COc1cc(Nc2nccc(N3CCC(NC(=O)Nc4cc(C)ccc4C)C3)n2)cc(OC)c1OC", "note": "(centres unmarked) [GSK1379762]", "%Inh": 7}, {"smiles": "COc1cc2nccc(Nc3ccc(NC(=O)c4ccc(C)cc4)c(O)c3)c2cc1OC.Cl", "note": "[GW440132]", "%Inh": 3}, {"smiles": "O=C(Nc1ccc2c(c1)OCO2)NC1CCN(c2ccnc(Nc3ccc(F)cc3)n2)C1", "note": "(centres unmarked) [GSK1379724]", "%Inh": 0}, {"smiles": "O=C1NC(=O)C(N2CCc3ccccc32)=C1c1ccccc1Cl", "note": "[SB-373598]", "%Inh": 8}, {"smiles": "Fc1cccc(COc2nnc(-c3ccc4c(c3)CCO4)o2)c1", "%Inh": 0}, {"smiles": "Cc1cccc(-c2nc(Nc3cccc(C(N)=O)c3)c3ccccc3n2)n1", "note": "[GW876019]", "%Inh": 10}, {"smiles": "Cc1c(O)cccc1Nc1ccnc2ccc(C(F)(F)F)cc12.Cl", "note": "[GW466413]", "%Inh": 0}, {"smiles": "COc1ccc(Nc2nccc(-c3cccc(NC(=O)c4cc5cc(F)ccc5[nH]4)c3)n2)cc1", "note": "[GSK1229782]", "%Inh": 22}, {"smiles": "Cc1cc(NCC(c2ccccc2)c2ccccc2)nc(NCc2ccc(C(F)(F)F)cc2)n1", "note": "[GW497681]", "%Inh": 0}]}]}
